Results: the antibiotic and cytotoxicity screens of Wong et al. (2023)
Out of some 39,000 compounds screened, about 3,300 (8.5%) were called active. What follows is part of a selection rich in actives, with near analogues and random picks from the rest.

test system: HepG2; experiment: cytotoxicity call (relative viability < 0.9); conditions: 10 µM

SMILES	cytotoxicity call
C[C@@H]1CN([C@@H](C)CO)C(=O)c2cccc(NC(=O)Nc3cccc4ccccc34)c2O[C@H]1CN(C)C(=O)Nc1ccc(C(F)(F)F)cc1	active
CN1CCN(CCO)C(=O)C12CCN([C@H]1CCOC1)CC2	inactive
COc1cc(C=CC(=O)N2CCC=CC2=O)cc(OC)c1OC	active
C[C@H]1CN([C@@H](C)CO)C(=O)c2cccc(NC(=O)Nc3ccc(C(F)(F)F)cc3)c2O[C@@H]1CN(C)C(=O)NC1CCCCC1	active
C[C@H](CO)N1C[C@H](C)[C@@H](CN(C)S(=O)(=O)c2cn(C)cn2)Oc2c(NC(=O)Nc3ccccc3)cccc2C1=O	inactive
C[C@@H]1CCCCO[C@H](CN(C)Cc2ccc(Cl)c(Cl)c2)[C@@H](C)CN([C@H](C)CO)C(=O)c2cc(NS(=O)(=O)c3ccc(F)cc3)ccc2O1	inactive
COc1ccc(N)cn1	inactive
C[C@@H]1CN([C@@H](C)CO)S(=O)(=O)c2ccc(-c3cncnc3)cc2O[C@@H]1CN(C)C(=O)NC1CCCC1	inactive
COc1ccc(C#Cc2ccc3c(c2)[C@@]2(C(=O)N3C(=O)N[C@@H](C)c3ccccc3)[C@H](c3ccc(OCCO)cc3)N3[C@H](c4ccccc4)[C@H](c4ccccc4)OC(=O)[C@H]3[C@@H]2C(=O)O)cc1	active
O=C(C[C@H]1CC[C@H]2[C@@H](COC[C@H](O)CN2C(=O)Nc2ccc(Cl)cc2)O1)NC1Cc2ccccc2C1	inactive
C[C@@H]1CN([C@H](C)CO)C(=O)Cc2cc(NC(=O)NC3CCCCC3)ccc2O[C@H]1CN(C)Cc1ccc(Cl)c(Cl)c1	inactive
CC(C)(C)NC(=O)[C@@H]1CN(Cc2cccnc2)CCN1C[C@@H](O)C[C@@H](Cc1ccccc1)C(=O)N[C@H]1c2ccccc2C[C@H]1O	inactive
C[C@@H]1CN([C@H](C)CO)C(=O)Cc2cc(NC(=O)CCCCCC(=O)Nc3ccccc3N)ccc2O[C@H]1CN(C)Cc1ccccc1	inactive
CC(CN(C)C)CN1c2ccccc2CCc2ccccc21.O=C(O)C=CC(=O)O (centres undefined)	active
C[C@@H]1CCCCO[C@@H](CN(C)Cc2ccc(Cl)c(Cl)c2)[C@H](C)CN([C@@H](C)CO)C(=O)c2cc(NC(=O)Nc3ccc(C(F)(F)F)cc3)ccc2O1	active
C[C@@H]1CCCCO[C@@H](CN(C)C(=O)Nc2ccc(F)cc2)[C@@H](C)CN([C@H](C)CO)C(=O)c2cc(NC(=O)Cc3ccccc3)ccc2O1	inactive
C[C@H](CO)N1C[C@H](C)[C@H](CN(C)C(=O)Nc2ccc(C(F)(F)F)cc2)OCCCC[C@H](C)Oc2ccc(N(C)C)cc2C1=O	inactive
Cc1c(-c2ccc(C(N)=O)c3[nH]c4cc(C(C)(C)O)ccc4c23)cccc1-n1cnc2ccccc2c1=O	active
C[C@@H]1CN([C@H](C)CO)C(=O)c2cc(NC(=O)Cc3cn(C)c4ccccc34)ccc2O[C@H]1CN(C)Cc1ccc(Oc2ccccc2)cc1	inactive
C[C@@H]1CCCCO[C@@H](CN(C)C(=O)Nc2ccc(C(F)(F)F)cc2)[C@H](C)CN([C@@H](C)CO)C(=O)c2cc(NS(=O)(=O)c3cccs3)ccc2O1	inactive
COc1ccccc1C#Cc1cnc2c(c1)C(=O)N([C@H](C)CO)C[C@H](C)[C@H](CN(C)S(=O)(=O)c1cn(C)cn1)O2	inactive
COc1ccc(S(=O)(=O)Nc2ccc3c(c2)CC(=O)N([C@H](C)CO)C[C@@H](C)[C@H](CN(C)Cc2ccc(Oc4ccccc4)cc2)O3)cc1	active
C[C@@H]1CN([C@@H](C)CO)C(=O)c2cc(N(C)C)ccc2O[C@@H](C)CCCCO[C@H]1CN(C)Cc1ccc(C(F)(F)F)cc1	inactive

SMILES	cytotoxicity call
C[C@@H]1CN([C@H](C)CO)C(=O)Cc2cc(NC(=O)CCCCCC(=O)Nc3ccccc3N)ccc2O[C@@H]1CN(C)Cc1ccc(Cl)c(Cl)c1	active
CC(C)(C)c1cc(C(=O)NN)no1	inactive
C[C@@H]1CCCCO[C@@H](CN(C)C(=O)Nc2cccc3ccccc23)[C@@H](C)CN([C@@H](C)CO)C(=O)c2cc(NC(=O)c3ccccc3)ccc2O1	inactive
CC(C)(C)NC(=O)C1CN(Cc2cccnc2)CCN1CC(O)CC(Cc1ccccc1)C(=O)NC1c2ccccc2CC1O (centres undefined)	active
C[C@H](CO)N1C[C@H](C)[C@H](CN(C)S(=O)(=O)c2cccc(F)c2)Oc2ncc(C#Cc3cccc(F)c3)cc2C1=O	inactive
C[C@@H]1CN([C@@H](C)CO)C(=O)Cc2cc(NC(=O)c3ccncc3)ccc2O[C@@H]1CN(C)Cc1ccc(Oc2ccccc2)cc1	active
CSc1nc(C)nc2ccccc12	inactive
CCCOc1cc(N)ccc1C(=O)OCCN(CC)CC.Cl	inactive
COc1ccc(C[C@@H](N)C(=O)N[C@@H]2[C@@H](O)[C@@H](n3cnc4c(N(C)C)ncnc43)O[C@@H]2CO)cc1	active
C[C@@H]1CN([C@H](C)CO)C(=O)c2cccc(NC(=O)c3cnccn3)c2O[C@@H]1CN(C)S(=O)(=O)c1ccccc1	inactive
Cc1noc(C)c1NC(=O)N(C)C[C@H]1OCCCC[C@@H](C)Oc2ccc(NC(=O)Nc3ccccc3)cc2C(=O)N([C@@H](C)CO)C[C@H]1C	inactive
CC(C)c1cc(N2CC[C@@H](N)C2)nc(N)n1	inactive
CC(=O)N1[C@H](CO)[C@@H](c2ccccc2)[C@@H]1CNC(=O)CN1CCOCC1	inactive
CC(O)C(=O)O.CCOc1ccc2nc3cc(N)ccc3c(N)c2c1	active
CN(C)C(=O)c1ccc(-c2ccc3n(c2=O)C[C@H]2[C@H](CO)[C@@H](C(=O)NCCc4ccccc4)N[C@@H]32)cc1	inactive
CC[C@@H](C[C@@H](O)[C@@H](C)[C@H]1CC[C@H]2C3=CC(=O)[C@H]4[C@H](C)[C@@H](OC(=O)c5ccccc5)CC[C@]4(C)[C@H]3CC[C@]12C)C(C)C	inactive
COc1ccc(CN2C[C@H](C)[C@H](OC)CN(C)C(=O)c3cc(NC(=O)c4nc5ccccc5s4)ccc3OC[C@@H]2C)cc1	inactive
C[C@@H]1CN([C@H](C)CO)C(=O)c2cc(NS(=O)(=O)c3ccc(Cl)cc3)ccc2O[C@H]1CN(C)C(=O)Nc1ccc(C(F)(F)F)cc1	inactive
COCC(=O)N(C)C[C@H]1Oc2cc(C#CCN(C)C)ccc2S(=O)(=O)N([C@@H](C)CO)C[C@@H]1C	inactive
Nc1ncnc2c1ncn2[C@H]1O[C@@H](COP(=O)(O)OP(=O)(O)OP(=O)(O)O)[C@@H](O)[C@@H]1O	inactive
C[C@@H]1CCCCO[C@@H](CN(C)S(=O)(=O)c2cccs2)[C@H](C)CN([C@@H](C)CO)C(=O)c2cc(NC(=O)Nc3ccccc3)ccc2O1	inactive
C[C@@H](Oc1cc(-n2cnc3ccc(CN4CCN(C)CC4)cc32)sc1C(N)=O)c1ccccc1C(F)(F)F	active
C[C@H]1CN([C@@H](C)CO)C(=O)c2cc(NC(=O)CCN3CCOCC3)ccc2O[C@H]1CN(C)Cc1ccc(C(=O)O)cc1	inactive

SMILES	cytotoxicity call
CCNC(=O)C[C@H]1C=C[C@@H](NC(=O)C2CCOCC2)[C@H](CO)O1	inactive
Cc1ccccc1S(=O)(=O)N(C)C[C@@H]1Oc2ccc(NC(=O)Nc3cccc(C(F)(F)F)c3)cc2CC(=O)N([C@@H](C)CO)C[C@@H]1C	inactive
O=C1C[C@H](N2C(=O)CCC2=O)[C@@H]2CO[C@@H]1O2	inactive
C[C@@H]1CN([C@H](C)CO)C(=O)c2cc(C3=CCCC3)cnc2O[C@H]1CN(C)C(=O)Nc1ccc(C(F)(F)F)cc1	inactive
CCCNC(=O)N[C@H]1C=C[C@H](CC(=O)N2CCN(C)CC2)O[C@H]1CO	inactive
C[C@@H]1CN([C@H](C)CO)C(=O)c2cc(-c3cccnc3)cnc2O[C@@H]1CN(C)Cc1ccc(-c2ccccc2)cc1	inactive
COc1ccc2c3c([nH]c2c1)[C@H](CO)N(C[C@]13CN(CCc2ccccc2)C1)C(=O)CN1CCOCC1	inactive
CC(CO)(CO)NS(=O)(=O)c1ccccc1	inactive
C[C@@H]1CCCCO[C@H](CN(C)C(=O)Nc2ccc(F)cc2)[C@H](C)CN([C@H](C)CO)C(=O)c2cc(NS(=O)(=O)c3cccs3)ccc2O1	inactive
C[C@H]1CN([C@@H](C)CO)C(=O)Cc2cc(NC(=O)Nc3ccc(F)cc3)ccc2O[C@H]1CN(C)Cc1ccc(-c2ccccc2)cc1	active
COCC(=O)N1C[C@@H](C)[C@@H](OC)CN(C)C(=O)c2ccc(NC(=O)c3cc(C)on3)cc2OC[C@@H]1C	inactive
CCc1nc2ccc(C(=O)Nc3cc(-c4ccccc4)ccc3OC)cn2c1N(C)C(=O)c1cccc(OC)c1	inactive
Cc1noc(C)c1S(=O)(=O)Nc1ccc2c(c1)CC(=O)N([C@H](C)CO)C[C@H](C)[C@H](CN(C)S(=O)(=O)c1cn(C)cn1)O2	inactive
C[C@H](CO)N1C[C@H](C)[C@H](CN(C)Cc2ccc(Oc3ccccc3)cc2)Oc2ccc(NC(=O)NC3CCCCC3)cc2C1=O	inactive
COc1ccccc1C(=O)Nc1ccc2c(c1)C(=O)N(C)[C@@H]1CC[C@@H](CC(=O)NCc3ccc(Cl)c(Cl)c3)O[C@H]1CO2	inactive
CC(C)NC(=O)N(C)C[C@H]1Oc2ccc(NC(=O)Cn3cnnn3)cc2C(=O)N([C@H](C)CO)C[C@H]1C	inactive
O=C(C[C@@H]1C[C@@H]2c3cc(NS(=O)(=O)c4ccc(F)cc4)ccc3O[C@@H]2[C@H](CO)O1)NCc1ccccc1	inactive
CNC[C@H](O)c1ccc(O)c(O)c1	inactive
COc1cccc(C#Cc2ccc3c(c2)O[C@@H](CN(C)C(C)=O)[C@@H](C)CN([C@@H](C)CO)S3(=O)=O)c1	active
Cc1noc(C)c1S(=O)(=O)Nc1ccc2c(c1)C(=O)N([C@@H](C)CO)C[C@@H](C)[C@@H](CN(C)S(=O)(=O)c1ccc(F)cc1)O2	inactive
C[C@@H]1CCCCO[C@@H](CN(C)C(=O)NC2CCCCC2)[C@H](C)CN([C@H](C)CO)C(=O)c2cc(NC(=O)Nc3cccc4ccccc34)ccc2O1	inactive
C[C@@H]1CN([C@H](C)CO)C(=O)c2cccc(NS(=O)(=O)c3cn(C)cn3)c2O[C@@H]1CN(C)Cc1ccncc1	inactive
